From PubChem BioAssay (Tox21)
Several values for one entry are separate records, joined by “and”; a condition that tells them apart may be missing. Equal entries are not always repeated. Records with an inconclusive call do not appear. Entries that show only a call come without a potency. More than one record can exist for a structure, and the calls need not agree. Activity calls are given as the source filed them. The call rests on the fitted dose curve; in most records, active means well fitted curve in the direction sought with a large enough effect in the repeat runs; inconclusive means weak or mixed curves; inactive means no such curve, though single readings can be large; an effect the other way counts as inactive or inconclusive.

Legend:
[1] = A CellTox Green Cytotoxicity Assay to monitor cytotoxicity in HEK293 cells - 40 hour (AID 1224871); further: nearly all actives have a fitted effect of over 45% in size
How it was run: (§1)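 Read-out: fluorescence of a cell-impermeant cyanine dye staining DNA of dead cells, proportional to cytotoxicity. HEK293, 600 cells/well with reagent, compound (23 nL DMSO) added after 5 h; reads at 0, 8, 16, 24, 32, 40 h.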

[2] = qHTS RealTime-Glo MT Cell Viability Assay in HEK293 cells - 16 hour (AID 1224872); further: nearly all actives have a fitted effect of over 50% in size
How it was run: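 Quantitative high-throughput screen of the Tox21 10K library in HEK293: cells and RealTime-Glo reagents plated together, compound added at 5 h, luminescence monitored through 40 h at 37 C.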

[3] = qHTS RealTime-Glo MT Cell Viability Assay in HepG2 cells - 8 hour (AID 1224873); further: nearly all actives have a fitted effect of over 55% in size
How it was run: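 HepG2 cells (600/well) mixed with RealTime-Glo MT reagent, settled 5 h at 37 C/5% CO2 before compound addition. Nonlytic NanoLuc luminescence from viable-cell prosubstrate reduction read repeatedly during 40 h treatment at 37 C.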

[4] = qHTS RealTime-Glo MT Cell Viability Assay in HEK293 cells - 40 hour (AID 1224874); settings: RealTime-Glo luminescence; max response: stronger effect = lower value; further: nearly all actives have a fitted effect of over 50% in size
How it was run: (§2)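 Luminescence readout at each listed time point; HEK293, 600 cells/well, RealTime-Glo MT reagent added with cells; compounds pinned (23 nL in DMSO) after 5 h at 37 C; continuous culture at 37 C.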

[5] = A CellTox Green Cytotoxicity Assay to monitor cytotoxicity in HEK293 cells - 24 hour (AID 1224875); further: nearly all actives have a fitted effect of over 45% in size
How it was run: as §1

[6] = qHTS RealTime-Glo MT Cell Viability Assay in HepG2 cells - 32 hour (AID 1224877); further: nearly all actives have a fitted effect of over 55% in size
How it was run: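 Compound treatment began 5 h after plating HepG2 cells (600/well) with NanoLuc luciferase and prosubstrate. Plates stayed at 37 C for 40 h; luminescence was captured at six time points, 0 h through 40 h.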

[7] = A CellTox Green Cytotoxicity Assay to monitor cytotoxicity in HepG2 cells - 24 hour (AID 1224878); further: nearly all actives have a fitted effect of over 45% in size
How it was run: (§3)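 HepG2, 600 cells/well premixed w/ CellTox Green; 5 h settle, 37 C/5% CO2; pintool cpd add (DMSO); 37 C, 40 h; fluorescence read at 0, 8, 16, 24, 32, 40 h.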

[8] = qHTS RealTime-Glo MT Cell Viability Assay in HEK293 cells - 0 hour (AID 1224880); further: nearly all actives have a fitted effect of over 45% in size
How it was run: as §2

[9] = A CellTox Green Cytotoxicity Assay to monitor cytotoxicity in HepG2 cells - 16 hour (AID 1224876); further: nearly all actives have a fitted effect of over 45% in size
How it was run: as §3

[10] = A CellTox Green Cytotoxicity Assay to monitor cytotoxicity in HepG2 cells - 40 hour (AID 1224879); further: nearly all actives have a fitted effect of over 40% in size
How it was run: as §3
Potency means the concentration at half of the fitted maximal effect.

Structure (SMILES) | Potency [1] | Potency [2] | Potency [3] | max response [4] | Potency [5] | Potency [6] | Potency [7] | Potency [8] | Potency [9] | Potency [10] | Potency [4]
CC(C)(C)c1cc(C(C)(C)C)c(O)c(C(C)(C)C)c1 | 54.9 µM (active) and 34.7 µM (active) | inactive | inactive | -7.81% (inactive) | 54.9 µM (active) and 38.9 µM (active) | inactive | 54.9 µM (active) | inactive |  |  | 
CCCC(=O)c1ccccc1 | inactive | inactive | inactive | 2.03% (inactive) |  | inactive | inactive | inactive | inactive | inactive | 
C#CC(C)(CC)OC(=O)c1ccccc1C(=O)O (stereo not drawn) | inactive | inactive | inactive | 0.788% (inactive) | inactive | inactive | inactive | inactive | inactive |  | 
CCN1CCCC1CNC(=O)c1cc(S(=O)(=O)CC)c(N)cc1OC (stereo not drawn) | inactive | inactive | inactive | 2.04% (inactive) |  | inactive | inactive | inactive | inactive | inactive | 
c1ccc2n[nH]nc2c1 | inactive | inactive | inactive | 10.2% (inactive) and 5.87% (inactive) | inactive | inactive | inactive | inactive | inactive |  | 
CC(C)CCOC(=O)c1ccc(N(C)C)cc1 | inactive | inactive | inactive | 3.04% (inactive) | inactive | inactive | inactive | inactive | inactive | 1.9 µM (active) | 
O=C(O[C@@H]1Cc2c(O)cc(O)cc2O[C@@H]1c1cc(O)c(O)c(O)c1)c1cc(O)c(O)c(O)c1 | inactive | 11.9 µM (active) | inactive |  | inactive |  | inactive | inactive | inactive | inactive | 7.48 µM (active)
CCCCCCCCCCCCCC[P+](CCCC)(CCCC)CCCC | 13.7 µM (active) and 17.4 µM (active) | 5.46 µM (active) and 549 nM (active) | 38.7 µM (active) and 17.4 µM (active) |  | 12.2 µM (active) and 17.4 µM (active) | 21.8 µM (active) and 12.3 µM (active) | 21.8 µM (active) and 15.5 µM (active) | inactive | 21.8 µM (active) and 19.5 µM (active) |  | 137 nM (active) and 174 nM (active)
O=Cc1ccc(Cl)cc1 | inactive | inactive | inactive | -1.8% (inactive) | inactive | inactive | inactive | inactive | inactive | inactive | 
COc1cc(C(=S)N2CCOCC2)ccc1O | inactive | inactive | inactive | 0.473% (inactive) | inactive | inactive | inactive | inactive | inactive | inactive | 
C=CS(=O)(=O)O | inactive | inactive | inactive | 2.23% (inactive) | inactive | inactive | inactive | inactive | inactive |  | 
COC(=O)c1cccc(C(=O)OC)c1 | inactive and 38.9 µM (active) | inactive | inactive | 2.68% (inactive) and 4.11% (inactive) |  | inactive | inactive and 38.9 µM (active) | inactive | inactive and 38.9 µM (active) | inactive and 24.5 µM (active) | 
CCCN[C@H]1CCc2nc(N)sc2C1 | inactive | inactive | inactive | -11% (inactive) |  | inactive | inactive | inactive | inactive |  | 
Cc1cc(C2(c3cc(C)c(O)cc3C)OS(=O)(=O)c3ccccc32)c(C)cc1O | inactive | inactive |  | -21.7% (inactive) and -18.4% (inactive) | inactive |  | inactive | 27.5 µM (active) and 24.5 µM (active) | inactive |  | 
Cc1c(O)cccc1C(=O)N[C@@H](CSc1ccccc1)[C@H](O)CN1C[C@H]2CCCC[C@H]2C[C@H]1C(=O)NC(C)(C)C | inactive |  | inactive |  | inactive | inactive | inactive | inactive | inactive | 42.5 µM (active) and 10.7 µM (active) | 13.4 µM (active)
N[C@@H]1CONC1=O | inactive | inactive | inactive |  | inactive | inactive |  | inactive |  |  | 

Structure (SMILES) | Potency [1] | Potency [2] | Potency [3] | max response [4] | Potency [5] | Potency [6] | Potency [7] | Potency [8] | Potency [9] | Potency [10] | Potency [4]
CCCCCCCCCCCC[N+](C)(C)C | 54.8 µM (active) and 17.4 µM (active) and 54.9 µM (active) |  | inactive |  | inactive | 48.9 µM (active) and 49 µM (active) | 54.8 µM (active) and 54.9 µM (active) and 49 µM (active) | inactive | 43.6 µM (active) | 43.5 µM (active) and 43.6 µM (active) and 38.9 µM (active) | 4.35 µM (active) and 9.77 µM (active)
O=C1OC2(c3ccc(O)cc3Oc3cc(O)ccc32)c2ccccc21 | 692 nM (active) and 1.2 µM (active) | inactive |  | 12.3% (inactive) and -17.2% (inactive) | 692 nM (active) and 1.07 µM (active) | inactive | 616 nM (active) and 301 nM (active) | inactive | 616 nM (active) and 301 nM (active) |  | 
CCOc1ccc2c(c1)C(C)=CC(C)(C)N2 | inactive |  | inactive | -10.3% (inactive) and 3.02% (inactive) | inactive | inactive | inactive | inactive | inactive | inactive | 
Oc1c(Cl)cc(Cl)c(Cl)c1Cc1c(O)c(Cl)cc(Cl)c1Cl | 48.9 µM (active) and 49 µM (active) and inactive | inactive | inactive |  |  | inactive and 21.9 µM (active) | inactive and 38.9 µM (active) | inactive | inactive and 43.6 µM (active) | 21.8 µM (active) and 38.9 µM (active) | 2.45 µM (active) and 3.89 µM (active)
CCCCN(CCO)CCCC | inactive | inactive | inactive | 2.9% (inactive) |  | inactive | inactive | inactive | inactive |  | 
NCCCCCC(=O)O | inactive |  | inactive | -0.0726% (inactive) | inactive | inactive | inactive | inactive | inactive | inactive | 
CC(C)CCCCCCc1ccc(O)cc1 | 19.8 µM (active) and 38.9 µM (active) | 3.96 µM (active) |  |  |  | 19.8 µM (active) and inactive | 22.3 µM (active) and 38.9 µM (active) | inactive | 44.4 µM (active) and 27.5 µM (active) | 14 µM (active) and 43.6 µM (active) | 1.25 µM (active)
Cc1ccc(S(=O)(=O)Oc2ccc(N=Nc3ccc(-c4ccc(N=Nc5c(O)ccc6cc(S(=O)(=O)O)cc(S(=O)(=O)O)c56)c(C)c4)cc3C)cc2)cc1 | inactive | inactive |  | -0.0985% (inactive) | inactive |  | inactive |  | inactive |  | 
COC(c1ccccc1)(c1ccccc1)[C@H](Oc1nc(C)cc(C)n1)C(=O)O | inactive | inactive | inactive | -3.67% (inactive) |  | inactive | inactive | inactive | inactive |  | 
c1cc(C(c2ccc(OCC3CO3)cc2)C(c2ccc(OCC3CO3)cc2)c2ccc(OCC3CO3)cc2)ccc1OCC1CO1 (stereo not drawn) | inactive |  | inactive | -1.63% (inactive) | inactive | inactive | inactive | inactive | inactive | inactive | 
O | inactive | inactive | inactive | 0.569% (inactive) and 9.85% (inactive) |  | inactive | inactive | inactive | inactive | inactive | 
COC(=O)[C@H]1[C@H]2C[C@@H]3c4[nH]c5cc(OC)ccc5c4CCN3C[C@H]2C[C@@H](OC(=O)c2cc(OC)c(OC)c(OC)c2)[C@@H]1OC | inactive | 4.89 µM (active) and 5.65 µM (active) and 4.77 µM (active) |  |  |  |  | inactive | inactive | inactive | 43.6 µM (active) and 40 µM (active) and 23.9 µM (active) | 4.36 µM (active) and 7.98 µM (active) and 8.49 µM (active)
CCc1cc(C(C)(C)C)c(O)c(C(C)(C)C)c1 | 21.9 µM (active) |  | inactive | 1.58% (inactive) and -10.1% (inactive) | 21.9 µM (active) | inactive | inactive | inactive | inactive | inactive | 
COc1ccc(Cc2cnc(N)nc2N)cc1OC | inactive | inactive | inactive | 0.446% (inactive) |  | inactive | inactive | inactive | inactive | inactive | 
